Records with an inconclusive call do not appear. Entries that show only a call come without a potency. The source holds several records for some structures; these can differ, active in one and inactive in another. Calls of active or inactive are those of the source. Calls come from the whole dose curve; as a rule, active = well fitted cell-killing curve with a large enough effect in the repeat runs; inconclusive = weak or mixed curves, or effect the other way; inactive = no such curve, though single readings can be large or run the other way.
Potency is the fitted concentration of half-maximal effect.

This assay in a line: qHTS assay to identify small molecule antagonists of the vitamin D receptor (VDR) signaling pathway - cell viability counter screen (AID 743225). Note: nearly all actives have a fitted effect of over 50% in size. To be noted: VDR-bla HEK293T viability, CellTiter-Glo luminescence, 16 h; series mostly up to 61 µM; viability change, negative = cytotoxic: at the top concentration. From the text:
U.S. Tox21 Program National Center for Advancing Translational Sciences [NCATS] NIH Chemical Genomics Center [NCGC] U.S. Environmental Protection Agency [EPA] National Institutes of Environmental Health Sciences [NIEHS] National Toxicology Program [NTP] U.S. Food and Drug Administration [FDA] Tox21 Assay Overview: The vitamin D receptor (VDR), a member of nuclear hormone receptor superfamily, plays a critical role in calcium homeostasis and bone metabolism. It is also involved in cell differentiation and growth, and thrombogenicity. To identify the compounds that inhibit VDR signaling, the VDR-UAS-bla HEK 293T cell line (Invitrogen, Carlsbad, CA, USA) containing a beta-lactamase reporter gene under the control of an upstream activator sequence (UAS) was used to screen the Tox21 10K compound library. The cytotoxicity of the Tox21 compound library against the VDR-bla cell line was tested in parallel by measuring the cell viability using CellTiter-Glo assay (Promega, Madison, WI) in the same wells.
Tox21 Assay Protocol Summary: VDR-bla cells were dispensed at 2,000 cells/5 uL of assay medium per well into black wall/clear-bottom 1536-well plates using a Multidrop Combi (Thermo Fisher Scientific, Waltham, MA) dispenser. After the assay plates were incubated at a 37C and 5% CO2 for 4 h, 23 nL of compounds dissolved in DMSO, positive controls or DMSO only was transferred to the assay plate by a Pintool station (Kalypsys, San Diego, CA), followed by addition of 1 uL of 1-alpha, 25-Dihydroxy Vitamin D3 (3 nM, final concentration in the wells) using a Bioraptr Flying Reagent Dispenser (FRD) workstation (Beckman Coulter, Indianapolis, IN). The plates were incubated at 37C and 5% CO2 for 16 h, and then 1 uL of LiveBLAzerTM B/G FRET substrate was added using a Bioraptr FRD. The plates were incubated at room temperature for 2 h and fluorescence intensity was measured by an Envision plate reader (PerkinElmer, Shelton, CT). For cell viability readout that measures cytotoxicity, 3 ul/well of CellTiter-Glo reagent was added into the assay plates using a Bioraptr FRD. After 30 min incubation at room temperature, the luminescence intensity in the plates was measured using a ViewLux plate reader (PerkinElmer).
For the compound `C[C@]12C=CC(=O)C=C1CC[C@H]1[C@@H]3C[C@@H](O)[C@](O)(C(=O)CO)[C@@]3(C)C[C@H](O)[C@@]12F`, the “viability change, negative = cytotoxic” value was -1.11% (inactive).
The same measure, in the same setting: as for `CCC(=O)O[C@H]1[C@H](O[C@@H]2[C@@H](C)[C@H](O[C@H]3C[C@@](C)(OC)[C@@H](O)[C@H](C)O3)[C@@H](C)C(=O)O[C@H](CC)[C@@](C)(O)[C@H](O)[C@@H](C)C(=O)[C@H](C)C[C@@]2(C)O)O[C@H](C)C[C@@H]1N(C)C`, the figure is -3.58% (inactive).
Consider `COCCOCCOCCO`, for which the Potency entry is “inactive”.
The same measure, in the same setting: then `CC(C)(C)c1cccc(C(C)(C)C)c1O`, with “inactive”.
The same measure, in the same setting: then `Cc1ccc(/C(=C\CN2CCCC2)c2ccccn2)cc1`, with “inactive”.
The same measure, in the same setting: as for `CC[C@]12CCCN3CCc4c(n(c5ccccc45)[C@@](O)(C(=O)OC)C1)[C@@H]32`, the entry is “inactive”.
Regarding `C=CCOC(=O)C(=C)C`, the “viability change, negative = cytotoxic” value is 0.641% (inactive).
Same read-out and setting: as for `Oc1c(Cl)ccc(Cl)c1Cl`, the figure is -12.6% (inactive).
In the case of `CC1(C)C(C=C(Cl)Cl)C1C(=O)OCc1cccc(Oc2ccccc2)c1` (stereo not given), the Potency result is “inactive”.
`c1ccc2ncccc2c1`: the Potency entry was “inactive”.
On to `CC(=O)OC(C)C`, for which the “viability change, negative = cytotoxic” value was 22.1% (inactive).
Turning to `Cc1ccc(N)c([N+](=O)[O-])c1`, the Potency entry is “inactive”.
On the same count and under the same terms, then `C=C[Si](OCCOC)(OCCOC)OCCOC`, with “inactive”; and `CNC[C@H](O)c1ccc(O)c(O)c1`, with “inactive”; and `NCCOCCO`, with “inactive”.
Turning to `CCCCCCCCCCCCO`, the Potency entry is “inactive”.
On the same count and under the same terms, then `CC1=CC(C)(C)Nc2ccccc21`, with “inactive”; and `C1COCCN1`, with “inactive”.
Same read-out and setting: then `Nc1cc(Cl)c(N)c(Cl)c1`, with “inactive”; and `CC(C)[C@@H]1CC[C@@H](C)CC1=O`, with “inactive”; and `Cc1ccc(S(=O)(=O)NCl)cc1`, with “inactive”.
The same measure, in the same setting: then `CCO[Si](CCCNC(N)=O)(OCC)OCC`, with “inactive”; and `CCc1cccc2c3c([nH]c12)C(CC)(CC(=O)O)OCC3` (stereo not given), with “inactive”; and `CCC/C=C/C=O`, with “inactive”.
For the compound `CCCOCCO`, the “viability change, negative = cytotoxic” value was -6.92% (inactive).
On to `c1ccc2c(c1)[nH]c1ccccc12`, for which the Potency entry is “inactive”.
Turning to `CC(C)=CCO`, the “viability change, negative = cytotoxic” value is 8.93% [at 78.8 µM] (inactive).
With `CN(C)CCCN1c2ccccc2Sc2ccc(Cl)cc21`, the Potency was 24.5 µM (active) and inactive.
On to `FC(F)(F)C(Cl)Br` (stereo not given), for which the Potency result is “inactive”.
On the same count and under the same terms, then `CCCCCCCCCCCCCO`, with “inactive”; and `CC(C)(Oc1ccc(Cl)cc1)C(=O)O`, with “inactive”; and `CC(=O)O[C@]1(C(C)=O)CC[C@H]2[C@@H]3C=C(C)C4=CC(=O)CC[C@]4(C)[C@H]3CC[C@@]21C`, with “inactive”.
On to `O=C1CCc2ccccc2O1`, for which the “viability change, negative = cytotoxic” value was -0.334% (inactive).
As to `CCC(Cc1c(I)cc(I)c(N)c1I)C(=O)O` (stereo not given), the Potency result was “inactive”.
On the same count and under the same terms, as for `CC(=O)[C@@]1(O)CC[C@H]2[C@@H]3C[C@H](C)C4=CC(=O)C=C[C@]4(C)[C@@]3(F)[C@@H](O)C[C@@]21C`, the entry is “inactive”; as for `NC[C@H](O)c1ccc(O)c(O)c1`, “inactive”; as for `O=C(O)COCCN1CCN(C(c2ccccc2)c2ccc(Cl)cc2)CC1` (stereo not given), “inactive”.
Take `Cc1ccc(C(C)(C)C)c(O)c1`: the “viability change, negative = cytotoxic” value is -1.72% (inactive).
In the case of `c1ccc2c(c1)ccc1cc3c(ccc4ccccc43)cc12`, the Potency result is “inactive”.
On the same count and under the same terms, then `CC(=O)Oc1ccc(C(c2ccc(OC(C)=O)cc2)c2ccccn2)cc1`, with “inactive”.

These data come from PubChem BioAssay (Tox21).
